Test results reported in PubChem BioAssay (NCI).
The panel holds about 83,000 compounds, 20% with a hit somewhere; the sample as a whole holds those more often.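 Growth was measured after 48 h exposure to one concentration of compound in 96-well plates. Values under 10 count as active.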 Active and inactive are the calls of the source.

tested on: MDA-MB-468 breast; experiment: NCI-60 one-dose screen, 48 h (100 = growth as untreated, 0 = no growth, -100 = all killed); conditions: 10 µM unless noted

For `Cc1ccc(/C=C2\CN(C(=O)CCN3CCC(=NO)CC3)C/C(=C\c3ccc(C)cc3)C2=O)cc1`, which growth is on record?
The growth was -54.2% (active).

Which growth does the source give for `O=S(=O)(NCCNc1nccc(-c2c(-c3ccccc3)nc3sccn23)n1)c1ccc(O)cc1` here?
The growth was 19.9% (inactive).

`CCCCOc1ccc(/C=C2/SC(N3CCCC3)=NC2=O)cc1` was tested. Which growth did it give?
The growth was 93.1% (inactive).

Which growth does the source give for `CC(=O)OC[C@H](O)[C@@]1(O)CC[C@H]2[C@@H]3CCC4=CC(=O)CC[C@]4(C)[C@H]3[C@@H](O)C[C@@]21C` here?
Its growth is 112% (inactive).

With `CCCCCCNC(=O)Oc1ccc(/C(=C(\C)c2ccc(OC)cc2)c2ccc(OCCN(C)C)cc2)cc1` as the molecule, how does the growth read?
The growth was 95.4% (inactive).

With `CSc1ccc2c3c(n(C[C@H](O)CO)c(=O)c2c1)-c1ccccc1C3=O` as the molecule, how does the growth read?
The growth was 39.8% (inactive).

How did the growth turn out when `O=C1[C@@H]2Cc3c([nH]c4ccccc34)[C@H](c3ccc(Br)cc3)N2C(=O)CN1C1CCN(Cc2c(Cl)cccc2Cl)CC1` was run?
The growth was 95.9% (inactive).

Which growth does the source give for `N=C(N)c1ccc(-c2ccc(-c3ccc(F)cc3)s2)nc1` here?
The growth was 25.1% (inactive).

How did the growth turn out when `NS(=O)(=O)c1ccc(Nc2nc(Nc3ccccc3)nc(N3N=C(c4ccc(Cl)cc4)CC3c3ccc(Cl)cc3)n2)cc1` (stereo not given) was run?
Its growth is 26.4% (inactive).

Which growth does the source give for `COc1cc(-c2cc(/C=C3\C(=O)Nc4ccccc43)[nH]n2)cc(OC)c1OC` here?
The growth was 82% (inactive).

Which growth does the source give for `COc1ccc(/C=c2\sc3n(c2=O)C2C(NN=3)N(C)C(=O)N2C)cc1` (stereo not given) here?
Its growth is -8.89% (active).

`Cc1nn(-c2cccc(Cl)c2)c(C)c1N=Nc1ccc(Br)cc1` was tested. Which growth did it give?
The growth was 97.6% (inactive).

`CCN(C(=O)c1cc2ncccc2[nH]1)[C@H]1CCC[C@@H](NCc2cccc(F)c2)C1` was tested. Which growth did it give?
Its growth is 107% (inactive).

Which growth does the source give for `Cc1nn(-c2ccccc2)c2nc3c(nc12)C(=O)CCC3` here?
Its growth is 88.3% (inactive).

For `COc1ccc(-c2cc(/C=C/C(=O)c3ccc(N)cc3)[nH]n2)cc1`, which growth is on record?
Its growth is 4.1% (active).

For `CCn1c(CSc2nc3ccccc3c(=O)n2CCc2ccccc2)n[nH]c1=S`, which growth is on record?
Its growth is 85.6% (inactive).

With `CC(=O)Nc1ccc(OC(=O)c2ccccc2O)cc1` as the molecule, how does the growth read?
The growth was 117% (inactive).

How did the growth turn out when `COc1cc2c(cc1OC)-c1c(oc3c4c(ccc3c1=O)OC(C)(C)C=C4)CO2` was run?
Its growth is 19.2% (inactive).

How did the growth turn out when `CSc1nc(O)c(-c2ccccc2)c(=O)[nH]1` was run?
Its growth is 99.1% (inactive).

With `CN1CCN(c2ccc(Nc3nc(NCCNS(=O)(=O)c4ccc5ccccc5c4)c4sccc4n3)cc2)CC1` as the molecule, how does the growth read?
The growth was 2.8% (active).

For `N#CC1=C(N)Oc2ccc3ccccc3c2C1c1ccc([N+](=O)[O-])cc1` (stereo not given), which growth is on record?
The growth was 66.7% (inactive).

Which growth does the source give for `O=c1oc2c(Br)cc(Br)cc2cc1-c1cc(-c2ccc(-c3cc(-c4cc5cc(Br)cc(Br)c5oc4=O)nc(-c4cc5cc(Br)cc(Br)c5oc4=O)c3)cc2)cc(-c2cc3cc(Br)cc(Br)c3oc2=O)n1` here?
The growth was 117% (inactive).

With `CCN(CC)CCNc1c(C)cc(CO)c(Cl)c1C` as the molecule, how does the growth read?
Its growth is -8.33% (active).

Which growth does the source give for `CC1=C([Se]CC(OC(=O)[C@@H](CSSC(C)(C)C)NC(=O)C(C)(C)C)C(=O)NCCCCCC(=O)OCc2ccccc2)C(=O)c2ccccc2C1=O` (stereo not given in full) here?
Its growth is -21.9% (active).

With `CN(C)CCNC(=O)n1cc(-c2ccncc2)c(-c2cc(O)cc(Cl)c2)n1` as the molecule, how does the growth read?
Its growth is 84.1% (inactive).

`O=C(NCCNc1nccc(-c2c(-c3cccc(O)c3)nc3sccn23)n1)Nc1cc(C(F)(F)F)cc(C(F)(F)F)c1` was tested. Which growth did it give?
The growth was 57.8% (inactive).

`Cc1nc2oc3ccccc3c(=O)c2cc1C(=O)NCc1ccccc1` was tested. Which growth did it give?
Its growth is 89.2% (inactive).

How did the growth turn out when `COc1ccc(-c2cc(C(=O)N3N=C(c4ccc(N)cc4)CC3c3ccc(Cl)cc3)c3cc(OC)ccc3n2)cc1` (stereo not given) was run?
Its growth is 95.8% (inactive).

How did the growth turn out when `COc1c(C)c(C)c(OC)c2c1[nH]c(=O)c1c3cccnc3cn21` was run?
The growth was 114% (inactive).

For `COC(=O)[C@H]1CCCN1C[C@@H](O)CN1C(=O)/C(=C\c2cc(OC)c(OC)c(OC)c2)c2ccccc21`, which growth is on record?
Its growth is 111% (inactive).

Which growth does the source give for `Cc1nc(Cl)c2c(n1)N(C)c1ccc(Cl)cc1C(C)C2` (stereo not given) here?
Its growth is 67.1% (inactive).

`Nc1c(C(=O)Nc2ccccc2F)sc2nc3c(cc12)C(=O)CCC3` was tested. Which growth did it give?
The growth was -15.2% (active).

For `CC(C)c1ccc2occ(C=C3C(=O)NC(=O)NC3=O)c(=O)c2c1`, which growth is on record?
Its growth is 96.9% (inactive).

How did the growth turn out when `O=C1ON=[N+](c2ccc(Cc3ccc([N+]4=NOC(=O)C4CN4CCOCC4)cc3)cc2)C1CN1CCOCC1` (stereo not given) was run?
Its growth is 11.4% (inactive).

`O=C(NO)c1ccc(-n2nc(-c3ccccc3)c3ccccc32)cc1` was tested. Which growth did it give?
The growth was 52.9% (inactive).

`COc1ccc(-c2nc(-c3nc4ccc(C)cc4[nH]3)c3ccccn23)cc1` was tested. Which growth did it give?
Its growth is 45.4% (inactive).

How did the growth turn out when `Cc1ccccc1NC1CC(=O)N(c2ccc(Cl)cc2Cl)C1=O` (stereo not given) was run?
Its growth is 105% (inactive).

For `CC1(C)CC(=O)C2=C(C1)N(c1ccc(F)cc1F)C(N)=C(C#N)C2c1cc(Br)ccc1F` (stereo not given), which growth is on record?
The growth was 92.9% (inactive).

With `COc1cc(Cl)cc(-c2nn(-c3cccc(NC(=O)Nc4ccc(Cl)c(Cl)c4)c3)cc2-c2ccncc2)c1` as the molecule, how does the growth read?
The growth was 0.718% (active).

For `CCOC(=O)c1[nH]c2cc(Cl)ccc2c1[C@@H](C(=O)NC(C)(C)C)N(CC)C(=O)CCCCC#Cc1cccc2c1CN(C1CCC(=O)NC1=O)C2=O` (stereo not given in full), which growth is on record?
The growth was -14.3% (active).
